An excerpt weighted towards active compounds, which were near 1.5% of everything screened.
HGIII-sPLA2 inh – Inhibits HGIII-sPLA2 liposome hydrolysis, primary screen; Q9NZ20; QFRET BODIPY PC-A2 liposome hydrolysis, fluorescence; inhibition, % at 12.2 µM; actives 0.56% (n = 370,000);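 active = inhibition above mean plus 3 SD of compounds lying within the high and low control bounds, cut at about 19% in these data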;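 note: 0% = median of test compound wells and 100% = no enzyme DMSO wells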
AI-2 QS mod – Vibrio harveyi AI-2 quorum sensing modulation; activity change, % at 7.5 µM; AID 2094; Vibrio harveyi JMH597 AI-2 luminescence/OD600 ratio, 9 h; stronger effect = lower value; strain lacks LuxN and CqsS sensors; 0 = neutral-control median; actives 0.4% (n = 300,000); in the data active = activity change below about -75%, passing the limit was not always enough; inconclusive = no clear call, values can overlap the other calls;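 note: luminescence divided by OD600 gain over 9 h not by final OD600 alone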
ARNT-TACC3 inh – ARNT/TACC3 interaction disruption; AlphaScreen His-ARNT PAS-B/GST-TACC3 binding, luminescence; TACC3 fragment carries E629A point mutation; Q9Y6A5; actives 0.66% (n = 390,000); inhibition, % at 9.99 µM;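 active = mean inhibition of replicates at least 50% and at least half of replicates each reaching 50%; inconclusive = half or more replicates reach 50% but mean below 50%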;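 note: 0% = complete ARNT plus TACC3 wells and 100% = ARNT alone without TACC3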
Rin1-Abl PPI inh – human Rin1-Abl interaction inhibition | P00519+Q13671 | TR-FRET Rin1/Abl binding, biochemical | inhibition, % at 7.35 µM | actives 0.4% (n = 360,000) | AID 588664; in the data active = inhibition above about 5%, passing the limit was not always enough
Target sequence (P00519 whole entry, looked up): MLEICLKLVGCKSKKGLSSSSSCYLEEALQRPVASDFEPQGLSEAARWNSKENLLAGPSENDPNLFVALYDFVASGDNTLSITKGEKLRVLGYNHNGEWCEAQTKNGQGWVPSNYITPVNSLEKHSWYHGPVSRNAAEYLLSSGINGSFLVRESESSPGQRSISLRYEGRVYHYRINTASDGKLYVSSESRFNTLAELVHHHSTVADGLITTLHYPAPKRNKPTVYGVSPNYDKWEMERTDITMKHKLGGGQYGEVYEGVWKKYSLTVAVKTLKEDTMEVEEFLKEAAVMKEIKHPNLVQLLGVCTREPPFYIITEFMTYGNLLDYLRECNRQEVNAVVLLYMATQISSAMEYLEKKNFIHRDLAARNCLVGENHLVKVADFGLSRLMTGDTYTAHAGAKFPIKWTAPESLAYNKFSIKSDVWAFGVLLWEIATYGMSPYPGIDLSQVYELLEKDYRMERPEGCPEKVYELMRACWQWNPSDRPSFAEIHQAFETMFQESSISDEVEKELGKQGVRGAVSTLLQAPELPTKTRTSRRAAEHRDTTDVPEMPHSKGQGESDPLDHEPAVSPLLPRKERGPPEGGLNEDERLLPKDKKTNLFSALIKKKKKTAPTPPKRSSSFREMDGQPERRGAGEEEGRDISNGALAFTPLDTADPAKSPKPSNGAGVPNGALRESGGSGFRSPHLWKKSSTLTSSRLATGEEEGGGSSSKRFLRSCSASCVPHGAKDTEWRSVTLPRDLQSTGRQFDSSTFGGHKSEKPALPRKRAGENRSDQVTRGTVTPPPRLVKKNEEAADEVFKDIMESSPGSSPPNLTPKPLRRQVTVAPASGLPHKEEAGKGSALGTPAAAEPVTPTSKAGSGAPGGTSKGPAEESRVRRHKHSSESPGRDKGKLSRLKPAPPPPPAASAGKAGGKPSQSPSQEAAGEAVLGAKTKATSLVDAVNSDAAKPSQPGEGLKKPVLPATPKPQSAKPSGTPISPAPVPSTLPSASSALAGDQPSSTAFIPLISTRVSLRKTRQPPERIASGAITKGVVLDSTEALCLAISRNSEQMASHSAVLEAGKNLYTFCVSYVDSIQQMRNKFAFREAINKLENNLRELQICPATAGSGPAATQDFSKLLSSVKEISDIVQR
Target sequence (Q13671 whole entry, looked up): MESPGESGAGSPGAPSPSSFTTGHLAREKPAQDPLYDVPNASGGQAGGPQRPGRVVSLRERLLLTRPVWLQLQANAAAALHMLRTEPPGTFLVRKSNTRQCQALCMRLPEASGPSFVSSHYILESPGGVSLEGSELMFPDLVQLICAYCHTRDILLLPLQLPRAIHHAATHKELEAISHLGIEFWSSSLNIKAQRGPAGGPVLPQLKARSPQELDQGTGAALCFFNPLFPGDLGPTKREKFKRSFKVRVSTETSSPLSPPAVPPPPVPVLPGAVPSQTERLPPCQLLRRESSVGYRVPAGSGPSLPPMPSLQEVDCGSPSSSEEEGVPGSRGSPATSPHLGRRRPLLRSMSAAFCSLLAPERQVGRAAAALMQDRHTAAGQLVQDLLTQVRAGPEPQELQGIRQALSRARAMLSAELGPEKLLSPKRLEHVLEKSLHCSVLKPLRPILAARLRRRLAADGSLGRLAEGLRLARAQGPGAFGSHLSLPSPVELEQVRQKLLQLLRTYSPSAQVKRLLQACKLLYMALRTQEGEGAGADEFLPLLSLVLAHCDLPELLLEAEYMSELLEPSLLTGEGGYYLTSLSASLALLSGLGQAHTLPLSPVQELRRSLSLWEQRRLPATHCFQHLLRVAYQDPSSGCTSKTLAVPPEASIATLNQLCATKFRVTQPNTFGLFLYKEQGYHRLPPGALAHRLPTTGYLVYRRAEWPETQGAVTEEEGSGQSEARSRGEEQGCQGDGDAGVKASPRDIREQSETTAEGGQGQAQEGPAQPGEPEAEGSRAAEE
JMH597 growth – retest: inhibitors of Vibrio harveyi JMH597 growth | AID 2726 | growth inhibition, % at 7.5 µM | actives 1% (n = 750) | shares compounds with AI-2 QS mod | OD600 absorbance, 9 h; lacks LuxN and CqsS sensors;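 active = every replicate shows growth inhibition above 50%; inconclusive = at least half, but not all, replicates pass that cutoff; inactive = fewer than half of replicates pass it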
BB721 const-QS lum – retest counter-screen: BB721 constitutive quorum sensing luminescence decrease | inhibition, % at 7.5 µM | shares compounds with AI-2 QS mod | actives 95% (n = 750) | Vibrio harveyi BB721 luminescence, 9 h;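 active = inhibition above about 80% in every replicate, not just on average, limit read from the data; inconclusive = at least half of replicates past the limit, but not all; inactive = fewer than half of replicates past the limit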
BB721 growth rt – retest: blocks Vibrio harveyi BB721 growth | actives 3% (n = 750) | OD600 absorbance, 9 h | shares compounds with AI-2 QS mod | AID 2728 | growth inhibition, % at 7.5 µM;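 active = every replicate shows growth inhibition above 50%; inconclusive = at least half but not all replicates above 50% inhibition; inactive = under half of replicates above 50% inhibition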
JMH597 AI-2 mod – Vibrio harveyi AI-2 signaling luminescence modulation – JMH597 strain, confirmation. inhibition, % at 7.5 µM. actives 97% (n = 750). shares compounds with AI-2 QS mod. Vibrio harveyi JMH597 AI-2 quorum sensing luminescence, 9 h; luxN and CqsS knockout, AI-2 only;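 active = every replicate shows more than 75% inhibition of signal versus neutral control wells; inconclusive = half to three quarters of replicates exceed 75% inhibition; inactive = fewer than half of replicates exceed 75% inhibition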
The depositor's hits bear a star.

Results for O=C(/C=C/c1ccccc1Cl)NCc1cccs1 ?
HGIII-sPLA2 inh: -8; AI-2 QS mod: -93*; ARNT-TACC3 inh: -3; Rin1-Abl PPI inh: -5; JMH597 growth: 14; BB721 const-QS lum: 97*; BB721 growth rt: 1; JMH597 AI-2 mod: 98*

Results for COc1ccc(NC(=O)Nc2ccc3c(c2)C(=O)N([C@H](C)CO)C[C@@H](C)[C@@H](CN(C)S(=O)(=O)c2ccc(Cl)cc2)O3)cc1 ?
ARNT-TACC3 inh: -8

Results for CC(=O)Nc1ccc(S(=O)(=O)Nc2ccc3c(c2)OCCO3)cc1Cl ?
HGIII-sPLA2 inh: 1; AI-2 QS mod: -97*; ARNT-TACC3 inh: 0; Rin1-Abl PPI inh: 0; JMH597 growth: 5; BB721 const-QS lum: 99*; BB721 growth rt: -35; JMH597 AI-2 mod: 100*

Results for C[C@@H]1CN([C@H](C)CO)C(=O)Cc2cc(NC(=O)CCCCCC(=O)Nc3ccccc3N)ccc2O[C@H]1CN(C)Cc1ccc(-c2ccccc2)cc1 ?
ARNT-TACC3 inh: 5

Results for COc1ccc(Cc2nc(-c3ccccn3)no2)cc1 ?
HGIII-sPLA2 inh: 3; AI-2 QS mod: -88*; ARNT-TACC3 inh: -2; Rin1-Abl PPI inh: -1; JMH597 growth: -9; BB721 const-QS lum: 95*; BB721 growth rt: -20; JMH597 AI-2 mod: 96*

What do the screens show for `CCC1(c2ccccc2)NC(=O)N(CC(=O)Nc2cccc(C#N)c2)C1=O` (stereo not drawn)?
HGIII-sPLA2 inh: 3; AI-2 QS mod: -94*; ARNT-TACC3 inh: 10; Rin1-Abl PPI inh: 2; JMH597 growth: 18; BB721 const-QS lum: 96*; BB721 growth rt: 18; JMH597 AI-2 mod: 97*

How did CC(C)(C)c1cc(OC(=O)c2ccccc2F)ccc1O do in these assays?
HGIII-sPLA2 inh: -17; AI-2 QS mod: -86*; ARNT-TACC3 inh: -5; Rin1-Abl PPI inh: 7; JMH597 growth: 8; BB721 const-QS lum: 97*; BB721 growth rt: 26; JMH597 AI-2 mod: 97*

What do the screens show for `Cc1ccc(CNC(=O)Nc2ccc(Cl)cc2)cc1`?
HGIII-sPLA2 inh: 3; AI-2 QS mod: -83*; ARNT-TACC3 inh: -4; Rin1-Abl PPI inh: -2; JMH597 growth: -22; BB721 const-QS lum: 86*; BB721 growth rt: -21; JMH597 AI-2 mod: 90*

Results for CCc1nnc(NC(=O)CSc2nnc(COc3cccc(C)c3)o2)s1 ?
HGIII-sPLA2 inh: -10; AI-2 QS mod: -90*; ARNT-TACC3 inh: 29; Rin1-Abl PPI inh: 5; JMH597 growth: 13; BB721 const-QS lum: 96*; BB721 growth rt: -13; JMH597 AI-2 mod: 98*

What do the screens show for `COc1ccc(N=C2SCC(c3ccccc3)=NN2C)cc1`?
HGIII-sPLA2 inh: 11; AI-2 QS mod: -87*; ARNT-TACC3 inh: 7; Rin1-Abl PPI inh: -4; JMH597 growth: 51; BB721 const-QS lum: 90*; BB721 growth rt: 146; JMH597 AI-2 mod: 95*

How did O=C(C[C@@H]1CC[C@@H](NS(=O)(=O)c2ccc(F)cc2)[C@@H](CO)O1)NCc1ccc(Cl)c(Cl)c1 do in these assays?
ARNT-TACC3 inh: 16

Results for Oc1ccc(Br)cc1CNc1cnc2ccccc2c1 ?
HGIII-sPLA2 inh: -55; AI-2 QS mod: -97*; ARNT-TACC3 inh: -2; Rin1-Abl PPI inh: 3; JMH597 growth: 19; BB721 const-QS lum: 99*; BB721 growth rt: 6; JMH597 AI-2 mod: 100*

Results for CC1(C(=O)Nc2ccc3c(c2)OCO3)Cc2c(-c3ccc4c(c3)OCO4)ccnc2O1 (stereo not drawn) ?
HGIII-sPLA2 inh: -3; Rin1-Abl PPI inh: -3

Results for O=C(NCc1cccs1)Nc1ccc(Cl)cc1 ?
HGIII-sPLA2 inh: -4; AI-2 QS mod: inconclusive; Rin1-Abl PPI inh: -2; JMH597 growth: 34; BB721 const-QS lum: 94*; BB721 growth rt: 60*; JMH597 AI-2 mod: 91*

How did Clc1ccccc1/C=N/Nc1cc(N2CCOCC2)ncn1 do in these assays?
HGIII-sPLA2 inh: -2; AI-2 QS mod: 9; ARNT-TACC3 inh: -2; Rin1-Abl PPI inh: 2

What do the screens show for `CO[C@H]1CN(C)C(=O)c2cc(NS(=O)(=O)c3ccccc3)ccc2OC[C@@H](C)N(Cc2cccnc2)C[C@@H]1C`?
ARNT-TACC3 inh: -5

Results for O=[N+]([O-])c1ccc(NCCCNS(=O)(=O)c2ccccc2)cc1 ?
HGIII-sPLA2 inh: -28; AI-2 QS mod: inconclusive; ARNT-TACC3 inh: 0; Rin1-Abl PPI inh: 2; JMH597 growth: 11; BB721 const-QS lum: 97*; BB721 growth rt: 6; JMH597 AI-2 mod: 97*

How did CC(C)(C)c1ccc(OCC(=O)N2CCN(c3ncccn3)CC2)cc1 do in these assays?
AI-2 QS mod: -86*; ARNT-TACC3 inh: -2; Rin1-Abl PPI inh: -1; JMH597 growth: 0; BB721 const-QS lum: 93*; BB721 growth rt: 12; JMH597 AI-2 mod: 95*

What do the screens show for `COc1ccccc1CN1C[C@@H]2C[C@@H](c3ccc(C)cc3)N3CCC[C@@]23C1=O`?
HGIII-sPLA2 inh: 3; AI-2 QS mod: 26; ARNT-TACC3 inh: 1; Rin1-Abl PPI inh: 0

How did COc1ccccc1CNS(=O)(=O)c1cc(CN2C(=O)c3cccnc3C2=O)ccc1OC do in these assays?
HGIII-sPLA2 inh: 1; AI-2 QS mod: 2; ARNT-TACC3 inh: 22; Rin1-Abl PPI inh: 1

Results for Cc1cccc(S(=O)(=O)N2C[C@H]3[C@@H](c4ccccc42)[C@@H](CO)N3Cc2cccnc2)c1 ?
ARNT-TACC3 inh: -4

How did CC(=O)NC/C(C)=N\Nc1ccc([N+](=O)[O-])cc1 do in these assays?
HGIII-sPLA2 inh: 15; AI-2 QS mod: -86*; ARNT-TACC3 inh: 2; Rin1-Abl PPI inh: -4; JMH597 growth: 13; BB721 const-QS lum: 96*; BB721 growth rt: 55*; JMH597 AI-2 mod: 96*

What do the screens show for `COc1ccc(S(=O)(=O)N(C)C[C@@H]2OCc3ccccc3-c3c(n(C)c4ccccc34)C(=O)N([C@H](C)CO)C[C@H]2C)cc1`?
ARNT-TACC3 inh: -3

Results for COc1ccc(CNc2oc(-c3ccccc3)nc2C#N)cc1 ?
HGIII-sPLA2 inh: -14; AI-2 QS mod: -95*; Rin1-Abl PPI inh: 0; JMH597 growth: 22; BB721 const-QS lum: 98*; BB721 growth rt: -5; JMH597 AI-2 mod: 99*

Results for Cc1ccc(CNC(=O)Nc2ccccc2)cc1 ?
HGIII-sPLA2 inh: -1; AI-2 QS mod: -91*; ARNT-TACC3 inh: 23; Rin1-Abl PPI inh: 1; JMH597 growth: -6; BB721 const-QS lum: 97*; BB721 growth rt: 4; JMH597 AI-2 mod: 97*

What do the screens show for `C[C@@H]1CCCCO[C@H](CN(C)C(=O)CCC(F)(F)F)[C@@H](C)CN([C@H](C)CO)C(=O)c2cc(NC(=O)NC3CCCCC3)ccc2O1`?
ARNT-TACC3 inh: -6

How did C[C@H]1CN([C@@H](C)CO)C(=O)CCCn2cc(nn2)CO[C@H]1CN(C)C(=O)Nc1ccnc(N2CCOCC2)c1 do in these assays?
ARNT-TACC3 inh: -2

Screens as filed in PubChem BioAssay.
